This is an account of results in PubChem BioAssay AID463173 (ICCB-Longwood Screening Facility, Harvard Medical School, 2010).

The whole screen tested about 52,000 compounds, of which about 1,700 (3.3%) were called active. Cut-off read from the data, not from the text of the source: active = survival mostly below about 52% (no sharp cut-off); inactive = mostly above about 56%. This excerpt belongs to a sample that is enriched for actives.

This assay relates to Wild type. Kind of assay: S. aureus survival, RN4220 and DeltatarO strains – OD600, teichoic acid synthesis inhibitors, primary screen (AID 463173). To be noted: S. aureus RN4220 wild type/DeltatarO growth, OD600, 18 h, stronger effect = lower value, screened at 18.75 µg/mL (by protocol).
Consider `COCc1nc2ccccc2n1Cc1cccc(C)c1`, for which the survival was 81% (inactive).

For `Cc1nn(C(=O)c2ccc(Br)cc2)c(C)c1Sc1ccccc1`, the survival was -4% (active). For `COc1cccc(Cn2cc(C(=O)c3ccccc3)c(=O)c3cc4c(cc32)OCO4)c1` the value was 84% (inactive). Take `COc1ccc(-c2cn3nc(SCC(=O)Nc4cc(C)cc(C)c4)ccc3n2)cc1`: the survival was 68% (inactive). For `CCN(CC)CCNC(=O)c1ccc(-n2c(-c3ccccc3)cc3c2CCCC3)cc1` the value was 2% (active); for `CC1CCN(C(=O)Cn2cc(SCC(=O)NCc3ccccc3)c3ccccc32)CC1`, 86% (inactive); for `Oc1ccccc1-c1nnc(SCc2ccccc2)o1`, 103% (inactive). For `Cc1c(C(=O)NCCc2ccc(Cl)cc2)sc2nc3n(c(=O)c12)CCCC3` the value was 78% (inactive). For `COc1cccc(C(=O)N2c3ccc(C)cc3C(C)(c3ccccc3)CC2(C)C)c1` (configuration not stated) the value was -2% (active).

Turning to `Cc1ccc(Cn2c(CNS(=O)(=O)c3ccc(F)c(Cl)c3)nc3cccnc32)cc1`, the survival is 134% (inactive).

As to `Cc1ccc(-n2nc(C(=O)N3CCCCC3C)c(=O)n(C)c2=O)cc1` (configuration not stated), the survival was 80% (inactive). For `COC(=O)c1c(SC)nc2ccccc2c1OCc1ccc(C)cc1` the value was 75% (inactive); for `CCOC(=O)c1cnc2ccc(C)cc2c1NCCc1ccc(OC)c(OC)c1`, 117% (inactive). Turning to `CCOC(=O)c1cc2oc(C)cc2n1CC(=O)NC1CC1`, the survival is 94% (inactive). Consider `CCOC(=O)C1CCN(c2c(C(=O)c3ccc(OCC)cc3)cnc3ccc(OC)cc23)CC1`, for which the survival is 0% (active). For `COc1ccc(Nc2c3c(nc4ccccc24)CCC3)cc1Cl` the value was 72% (inactive); for `Cc1cccc(NC(=O)c2ccccc2)n1`, 107% (inactive).

With `CSc1ccc(CCNC(=O)c2cnn(-c3ccccc3)c2-n2cccc2)cc1`, the survival was 9% (active).

Consider `COc1cc2ccccc2cc1C(=O)Nc1ccc2oc(-c3cccc(C)c3)nc2c1`, for which the survival is 6% (active). As to `Cc1ccc(CC(=O)N(Cc2nc(-c3ccc(C)cc3)no2)C(C)C)cc1`, the survival was -1% (active). For the compound `CCc1ccccc1NC(=O)Nc1cc(C(=O)NCc2ccc(OC)cc2)ccc1N1CCCC1`, the survival is 128% (inactive). Next, `Cc1c(Cl)cccc1NC(=O)c1ccc2snnc2c1`: 106% (inactive); `COc1ccc(NC(=O)CC2C(=O)N(c3ccc(C)cc3)C(=O)N2C2CCCCC2)cc1` (configuration not stated): 74% (inactive). For `Cn1cc(-c2cc3n(n2)CCC(=O)N3CCCC(=O)NCc2ccccc2)c2ccccc21` the value was 76% (inactive); for `Cc1cc(C)n2nc(SCC(=O)Nc3cccc(C(F)(F)F)c3)nc2n1`, 56% (inactive); for `Cc1nc2sc(C(=O)Nc3ccc(F)cc3)c(N)c2c(-c2ccc(Br)cc2)c1C(=O)Nc1ccc(Cl)cc1`, 88% (inactive). Next, `Cc1ccc(N2CC(NC(=O)Cc3cccs3)CC2=O)cc1C` (configuration not stated): 19% (inactive); `CC(C)COc1ccc(C(=O)Nc2cc3nn(-c4ccccc4)nc3cc2Cl)cc1`: 57% (inactive); `Cc1cn(C)c(CC(=O)NCc2ccc(Cl)cc2)c1C(=O)O`: 66% (inactive).

`COC(=O)CSc1ncc2c(n1)-c1ccccc1N(Cc1cccc(F)c1)S2(=O)=O`: the survival was 70% (inactive). Consider `COCCCNC(=O)CSc1nc2cc3c(cc2c(=O)n1CCCCCC(=O)NCc1ccc(OC)cc1)OCO3`, for which the survival is 1% (active). Consider `O=C(CN1C(=O)CCn2nc(-c3ccccc3)cc21)NCc1ccccc1`, for which the survival is 124% (inactive). On to `CCOC(=O)c1cnc2ccc(OC)cc2c1NCCc1ccc(OC)c(OC)c1`, for which the survival was 78% (inactive). Next, `Cc1ccc(NS(=O)(=O)c2ccc3nc(-c4ccccc4)[nH]c3c2)cc1Cl`: 1% (active); `CNC(=O)C1CCN(S(=O)(=O)c2ccccc2)CC1`: 109% (inactive); `COc1ccc(-n2ncc(C(=O)N3CCc4ccccc4C3)c2C2CCN(C(=O)OC(C)(C)C)CC2)cc1`: 63% (inactive). For `CN(C(=O)c1ccc2c(c1)N(Cc1cccc(Cl)c1)C(=O)c1ccccc1S2=O)C1CCCCC1` (configuration not stated) the value was 95% (inactive).

For the compound `O=C(CCn1cnc2onc(-c3ccc(F)cc3)c2c1=O)N1CCN(c2ccc(F)cc2)CC1`, the survival was 98% (inactive).

Turning to `O=C(Nc1ccc(OC(F)(F)F)cc1)NC1COc2ccccc2C1` (configuration not stated), the survival is -3% (active). For `Cc1oc(-c2ccc(Cl)cc2)nc1CN1CCCC(C(=O)NCCc2ccccc2)C1` (configuration not stated) the value was 29% (inactive); for `COCCCNC(=O)CCn1c(=O)c2ccccc2n(CC(=O)Nc2c(C)cc(C)cc2C)c1=O`, 84% (inactive). Next, `COc1ccc(Cl)cc1NC(=O)c1c(NCc2ccc(C)o2)sc2c1CCCCC2`: 80% (inactive); `COc1cc(NC(=O)CN(c2cc(C)cc(C)c2)S(=O)(=O)c2c(C)[nH]c(=O)[nH]c2=O)cc(OC)c1`: 83% (inactive); `Cc1ccc(C)c(Nc2cc(C(=O)NCCCN(C)C3CCCCC3)c3ccccc3n2)c1`: 99% (inactive). Next, `CCOc1ccc(Nc2nc(N)c(C(=O)c3ccccc3Cl)s2)cc1`: -2% (active); `CCOc1ccccc1CNC(=O)Cn1c(-c2ccccc2)cc(C(C)=O)c1C`: 67% (inactive); `Fc1ccc(Nc2c(-c3ccco3)nc3ccccn23)cc1`: 69% (inactive).

In the case of `CCCc1cc(=O)[nH]c2nnc(SC(C)CC)n12` (configuration not stated), the survival was 80% (inactive). For `Cc1ccccc1OCCn1cc(C(=O)C2CCCCC2)c2ccccc21` the value was 124% (inactive). Next, `COc1ccc(C2CC(=O)c3cc(-c4nc(-c5cccc([N+](=O)[O-])c5)cs4)c(=O)n(-c4cc(C)cc(C)c4)c3C2)cc1` (configuration not stated): 80% (inactive); `COc1ccc(OCc2nc3ccccc3n2Cc2ccc(C(C)(C)C)cc2)cc1`: 0% (active); `COc1ccc2[nH]c(=O)c(CN(C(=O)Nc3ccccc3)C3CCCC3)cc2c1`: 103% (inactive). Turning to `CCOC(=O)c1c(NC(=O)CS(=O)(=O)c2ccc(C)cc2)sc2c1CCCCC2`, the survival was 87% (inactive).

With `CN1CCN(C(CNC(=O)C(=O)Nc2ccc(F)cc2)c2cccnc2)CC1` (configuration not stated), the survival is 96% (inactive).

`COc1cccc(-c2nc(CS(=O)(=O)CC(=O)NCCc3ccc(Cl)cc3)c(C)o2)c1`: the survival is 78% (inactive). Consider `Cc1ccccc1OCC(=O)OC1CCCN(C)C1` (configuration not stated), for which the survival was 90% (inactive). With `COc1ccc2cc(-c3nc(-c4ccc(N(C)C)cc4)no3)c(=O)oc2c1`, the survival is 99% (inactive). Next, `O=C(CSc1nc(-c2ccccc2F)nc2cc(=O)[nH]n12)Nc1cccc(C(F)(F)F)c1`: 69% (inactive). For `Cc1ccc(S(=O)(=O)c2nc(-c3ccc(Cl)cc3)oc2N2CCCCCC2)cc1` the value was 30% (inactive). `CCC1CCCCN1CC(=O)N1CCCc2c1c(=O)oc1ccc(OCc3ccccc3)cc21` (configuration not stated): the survival was 3% (active). Next, `CCc1cccc(NC(=O)Cn2c(=O)n(CCc3ccc(OC)c(OC)c3)c(=O)c3ccccc32)c1`: 124% (inactive); `COc1ccccc1NC(=O)C1=C(C)Nc2ncnn2C1c1cccn1C` (configuration not stated): 0% (active). For `CC(=O)C1=C(c2ccc(Cl)cc2)N(C(C)=O)n2c(nnc2C2CCCCC2)S1` the value was 85% (inactive); for `COc1ccc(CC(C)NS(=O)(=O)c2ccc3c(c2)CCN3S(C)(=O)=O)cc1OC` (configuration not stated), 134% (inactive); for `CCN(CC)C(=O)C1=C(C)Nc2nc3ccccc3n2C1c1ccc(Br)cc1` (configuration not stated), 80% (inactive).

Consider `Cc1ccc(C)c(N2CCN(S(=O)(=O)c3ccc4[nH]c5c(c4c3)CCCCC5)CC2)c1`, for which the survival was 89% (inactive). Next, `CSc1ncc(C(=O)Nc2ccc(F)cc2F)c(-c2ccccc2)n1`: 73% (inactive); `O=C(c1ccccc1)n1nc(-c2ccccc2)nc1NCc1ccc(F)cc1`: -4% (active); `Cc1cccc2c1N(Cc1ccccc1OCCC(C)C)C(=O)C2=O`: 25% (active). Next, `CCN(CC)c1ccc(NC(=O)CN2C(=O)c3cccnc3Sc3ccccc32)c(C)c1`: -4% (active); `CCC(Sc1nc2ccccc2c2nc(CCc3c(C)n[nH]c3C)nn12)C(=O)Nc1ccccc1F` (configuration not stated): 91% (inactive).

Turning to `Clc1ccccc1Cn1c(-c2cccs2)nc2ccccc21`, the survival was -3% (active).

In the case of `CCOC(=O)c1sc2sc(C(=O)OCC)c(CN(CC)CC)c2c1CN(CC)CC`, the survival was 94% (inactive).

Consider `COCCCNc1cc(C)nc2ccccc12`, for which the survival is 121% (inactive).

Regarding `Nc1ncc(S(=O)(=O)Nc2ccc(F)cc2F)cn1`, the survival is 82% (inactive). Next, `CC(=O)c1cccc(NC(=O)Cn2c(=O)c(CNc3ccc(C)cc3)cc3cc4c(cc32)OCCO4)c1`: 77% (inactive); `CC(C)c1ccc(C2c3c(-c4ccccc4O)n[nH]c3C(=O)N2Cc2ccncc2)cc1` (configuration not stated): 106% (inactive).

In the case of `COc1ccc(CC(=O)NCCc2csc3nc(-c4ccccc4F)nn23)cc1`, the survival was 55% (inactive). Next, `Cc1ccccc1C(=O)NCC(c1ccc(N(C)C)cc1)N1CCCC1` (configuration not stated): 66% (inactive); `CCOCCCn1c(=N)c(S(=O)(=O)c2ccc(C)cc2)cc2c(=O)n3cccc(C)c3nc21`: 77% (inactive); `Cc1nnc(SCc2nc(-c3ccc(Cl)cc3)no2)n1-c1ccc(F)cc1`: 100% (inactive).

With `Cc1cc(C)cc(C(=O)N(Cc2nc(-c3ccc(Cl)cc3)no2)C(C)C)c1`, the survival was 17% (inactive). For `CCCOc1ccccc1C(=O)N1CCC(c2nc3ccccc3s2)CC1` the value was 68% (inactive). Take `CCc1ccccc1N(CC)C(=O)c1c(C)oc2ncnc(N3CCOCC3)c12`: the survival was 70% (inactive). Next, `CCOC(=O)c1ccc(NC(=O)CC2Nc3ccccc3NC2=O)cc1` (configuration not stated): 62% (inactive). For `CCOC(=O)N1CCN(Cc2nc3cc(NC(=O)c4ccc(OC)cc4)ccc3n2C(C)C)CC1` the value was 89% (inactive); for `COc1cc2c(cc1OC)n(CC(=O)c1cccc(Cl)c1)c(=O)n1nc(CCn3nc(C)cc3C)nc21`, 74% (inactive). Next, `Cn1c(=O)n(-c2cccc(Cl)c2)c(=O)c2sc3ccccc3c21`: 71% (inactive); `CCOc1ccc(NC(=O)c2ccc(F)c(S(=O)(=O)N(CC)Cc3ccccc3)c2)cc1`: 77% (inactive). Consider `CC(=O)C1=C(c2ccc(C)cc2)N(C(C)=O)n2c(nnc2-c2ccccc2)S1`, for which the survival was 134% (inactive). With `COc1ccccc1N=C1SC(C(=O)Nc2ccccc2OC)CC(=O)N1C` (configuration not stated), the survival is 73% (inactive).

As for `Cc1cccc(C)c1OCc1cc(=O)n2c3c(sc2n1)CCCC3`, the survival was -1% (active).
